Where “and” joins values, the source holds several entries; their conditions need not be identical. Identical values can stand only once. Results filed as inconclusive are left out. Values without a mark were called inactive. Calls of active or inactive are those of the source. Calls come from the whole dose curve; as a rule, active = well fitted curve in either direction with a large enough effect; inconclusive = small, poorly fitted or top-dose-only effect; inactive = no such curve, though single readings can be large or run the other way. Residues, ends and D or L forms follow the SMILES beside them.
What follows are compounds tested against Lysosomal alpha-glucosidase (Homo sapiens) (UniProt P10253) (assay: Confirmation of Inhibitors and Activators of Human alpha-Glucosidase From Spleen Homogenate). Conditions: alpha-glucosidase enzyme activity; series mostly up to 60.5 µM; activity change, both directions: at the top concentration.
Summary of the method: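 Fluorogenic assay using human spleen homogenate (1 ug) as enzyme source with 1 mM 4-methylumbelliferyl-alpha-D-glucopyranoside, pH 5.0 citrate buffer, 40 min at 37 C. 4-MU read (Ex 365/Em 440) after NaOH/glycine stop; AC50 from Hill fits.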
With `COc1ccc(CCn2c3c(c(=O)[nH]c2=S)CN(CC(C)C)CN3)cc1OC` the Potency was 14.1 µM (active).
In the case of `Cc1sc(-c2cc3c(ccc4ccccc43)oc2=O)nc1-c1ccccc1`, the “activity change, both directions” value was 3.68%.
With `CC(=O)c1cccc(S(=O)(=O)N2CCOCC2)c1` the “activity change, both directions” value was -0.557%.
In the case of `COc1ccc(N2CCN(S(=O)(=O)c3ccc4c(c3)CC(=O)N4)CC2)cc1`, the Potency was 18.8 µM [inhibitor] (active).
`Cc1ccc2c(c1)c1ncnc(N3CCC4(CC3)OCCO4)c1n2C` was tested, and the “activity change, both directions” value was 8.53% [at 31.5 µM].
In the case of `OC[C@H]1NC[C@@H](O)[C@@H]1O`, the “activity change, both directions” value was -82.2%.
For `Cn1c(-c2ccco2)nc2cc3ccccc3cc21`, the “activity change, both directions” value was 7.84% [at 31.5 µM].
For `O=S(=O)(c1ccc(O)cc1)N1CCOCC1`, the “activity change, both directions” value was -3.67%.
In the case of `CC(=O)c1ccc(N2CCN(S(=O)(=O)c3cc4c(cc3Cl)NC(=O)C4)CC2)cc1`, the Potency was 1.83 µM [inhibitor] (active) and 5.17 µM [inhibitor] (active).
In the case of `CCCC[C@H](NC(=O)[C@@H]1CCCN1C(=O)[C@H]1CCCN1C(=O)[C@H](Cc1ccccc1)NC(=O)[C@@H](Cc1c[nH]c2ccccc12)NC(=O)[C@H](C)NC(=O)[C@H](CCCN=C(N)N)NC(=O)OC(C)(C)C)C(N)=O` (HELM PEPTIDE1{[CC(C)(C)OC(=O)[*:2]].R.A.[dW].F.[dP].P.[Nle].[am]}$$$$V2.0), the “activity change, both directions” value was 4%.
With `COc1ccc(CCn2c(=S)[nH]c(=O)c3nccnc32)cc1OC` the “activity change, both directions” value was 5.16%.
In the case of `CN1CC=C2C(C#N)=C(N)C(C#N)(C#N)[C@H](c3cccc(Cl)c3)C2C1` (stereo partly specified), the “activity change, both directions” value was 3.84% [at 31.5 µM].
`CC(=O)c1ccc(N2CCN(S(=O)(=O)c3ccc4[nH]c(=O)oc4c3)CC2)cc1` was tested, and the “activity change, both directions” value was -0.981%.
For `O=C(O)c1cc2c(ccc3ccccc32)o1`, the “activity change, both directions” value was -0.045% [at 31.5 µM].
With `CC(=O)Oc1ccc2cc(-c3nc(-c4ccccc4)c(C)s3)c(=O)oc2c1` the “activity change, both directions” value was 2.9%.
For `CCCN1CNc2c(c(=O)[nH]c(=S)n2Cc2ccc(OC)c(OC)c2)C1`, the Potency was 12.6 µM (active).
With `Cc1ccc(S(=O)(=O)N2CCOCC2)cc1C` the “activity change, both directions” value was -0.759%.
`N=c1sccn1CC(=O)Nc1cc(S(=O)(=O)N2CCCC2)ccc1Cl` was tested, and the “activity change, both directions” value was 2.92%.
In the case of `CCc1sc(-c2cc3cccc(OC)c3oc2=O)nc1-c1ccccc1`, the “activity change, both directions” value was 3.75%.
For `COc1ccc(CCn2c3c(c(=O)[nH]c2=S)CN(C(C)C)CN3)cc1OC`, the Potency was 44.7 µM (active).
`O=c1[nH]cc(C#Cc2ccccc2)c2ncncc12` was tested, and the “activity change, both directions” value was -10.9%.
For `Cc1sc(-c2cc3ccccc3oc2=O)nc1-c1ccccc1`, the “activity change, both directions” value was 26.5%.
In the case of `O=C(c1ccccc1)N1CCN(C(=O)c2ccccc2)CC1`, the “activity change, both directions” value was 0.493%.
In the case of `COc1ccc(-c2nnc(NC(=O)CSc3ccc(Cl)cc3)s2)cc1`, the “activity change, both directions” value was -0.508%.
In the case of `CC/C(=C(\c1ccccc1)c1ccc(OCCN(C)C)cc1)c1ccccc1`, the “activity change, both directions” value was -10% [at 286 µM].
In the case of `C[C@@H](NC(=O)c1nc[nH]c1C(=O)N[C@@H](Cc1ccccc1)C(=O)OC(C)(C)C)c1ccccc1`, the “activity change, both directions” value was -2.65%.
In the case of `COc1ccc2nc3c(cc2c1)Cn1c-3nc2ccccc2c1=O`, the “activity change, both directions” value was 15.6%.
With `Nc1ccccc1N=Cc1ccc(-c2cccc(Cl)c2)o1` the “activity change, both directions” value was 17.3%.
`COc1ccc(CCn2c(=S)[nH]c(=O)c3[nH]cnc32)cc1OC` was tested, and the “activity change, both directions” value was -2.31%.
For `COc1ccc(CCn2c(N)cc(=O)[nH]c2=O)cc1OC`, the “activity change, both directions” value was -1.76% [at 31.5 µM].
In the case of `CCOC(=O)N1CCN(c2cc(N(C)CCO)c([N+](=O)[O-])c3nonc23)CC1`, the “activity change, both directions” value was -2.42%.
`O=c1oc2ccccc2cc1-c1csc(Cc2nc3c(s2)CCCC3)n1` was tested, and the “activity change, both directions” value was 5.03%.
`CCCN1CNc2c(c(=O)[nH]c(=S)n2CCc2c(C)cccc2C)C1` was tested, and the “activity change, both directions” value was 9.53%.
For `COc1ccc(S(=O)(=O)N2CCN(C(=O)COc3ccc4c(C)cc(=O)oc4c3)CC2)cc1`, the “activity change, both directions” value was -18.9%.
For `O=c1oc2ccc3ccccc3c2cc1-c1nc(CCCBr)cs1`, the “activity change, both directions” value was -0.41%.
`Cc1ccc(-c2cc(C(=O)N/N=C/c3c(C)nn(-c4ccccc4)c3C)n[nH]2)s1` was tested, and the “activity change, both directions” value was 2.38%.
Potency is the fitted concentration of half-maximal effect.
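Throughout, for Potency: fluorescence of 4-methylumbelliferone released from a fluorogenic glucopyranoside substrate at pH 5.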
Throughout, for activity change, both directions: 0% is about no effect.
